Consider 38 compounds from PubChem BioAssay (EPA / NIEHS).

Activity calls are given as the source filed them. Rule for the calls: active = hit-call score of the fitted dose curve at least 0.9, where 1 is the maximum; inactive = score below 0.9.

A short description of the test: ATG_MRE_CIS: Attagene CIS-FACTORIAL HepG2 Assay for human Metal Responsive Element (MRE) (AID 2282954). The following applies: HepG2 MRE cis-reporter transcription, Attagene multiplex; actives raise or lower the signal. Put shortly:
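Readout: capillary electrophoresis of 6-FAM-labelled, HpaI-digested RT-PCR reporter products. System: HepG2 cells carrying transient multiplexed cis reporters, dosed 24 h. Analysis: bidirectional fit, DMSO baseline.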
`O=c1cc(-c2ccccc2)oc2ccc3ccccc3c12`: the compound was called inactive. By AC50 is commonly meant the midpoint of the concentration-response curve, whichever way the signal moves. Turning to `O=C(Nc1ccc(Cl)c(Cl)c1)c1cc(Cl)cc(Cl)c1O`, the half-maximal activity concentration (AC50) is 25.8 µM (active). For the compound `c1ccc2c(c1)CCC2`, the compound was called inactive.

Consider `O=C1Cc2ccccc2N1c1c(Cl)cccc1Cl`, for which the AC50 is 91.5 µM (active).

Consider `Clc1ccc(Nc2nnc(Cc3ccncc3)c3ccccc23)cc1`, for which the concentration at half-maximal activity (AC50) was 27.6 µM (active).

For the compound `Brc1cc(Br)c(Oc2c(Br)cc(Br)c(Br)c2Br)cc1Br`, the compound was called inactive. Same read-out and setting: under `C=CC(=O)OCCC(F)(F)C(F)(F)C(F)(F)C(F)(F)C(F)(F)C(F)(F)F` stands “inactive”; under `O=C(C=C(O)C(F)(F)F)C(F)(F)F`, “inactive”.

As for `Nc1cc(Cl)c(-c2cc(Cl)c(N)cc2Cl)cc1Cl`, the AC50 is 13.2 µM (active).

`CCC(=O)C=Cc1ccc(OC)cc1`: the half-maximal activity concentration (AC50) is 65.4 µM (active).

In the case of `COC(O)c1ccccc1` (stereo not drawn), the call was inactive. In the case of `CC1CCC(C(=O)O)CC1` (stereo not drawn), the call was inactive. For `CC1CNCC(C)O1` (stereo not drawn), the outcome was inactive. `Cc1ccc(N=Nc2c(O)ccc3ccccc23)c(C)c1`: the compound was classed as inactive. For `Nc1ccc(O)c(C(=O)O)c1`, the call was inactive. `Cc1[nH]nc2c1N=C(c1ccccc1Cl)c1cc([N+](=O)[O-])ccc1N2`: the compound was called inactive. For `O=C(O)C(=O)O`, the result was inactive. Same read-out and setting: in the case of `CCc1cccc(CC)c1N(COC)C(=O)CS(=O)(=O)O` it was “inactive”. In the case of `Clc1ccc2c(Cl)ccnc2c1`, the compound was classed as inactive. Still for that read-out and setting: in the case of `COC1=CC(=O)C[C@@H](C)[C@]12Oc1c(Cl)c(OC)cc(OC)c1C2=O` it was “inactive”. For the compound `O=C(Nc1cccc([N+](=O)[O-])c1)c1cc2ccccc2cc1O`, the outcome was inactive. In the case of `CCc1cccc(CC)c1NC(=O)C(=O)O`, the compound was called inactive. On the same count and under the same terms, in the case of `O=CC(F)(F)C(F)(F)C(F)(F)F` it was “inactive”; in that of `CCCCCCc1ccc(N)cc1`, “inactive”. `COc1cccc(O)c1`: the compound was classed as inactive. For the compound `FC(F)(F)C1(F)C(F)(F)C(F)(F)C(F)(F)C1(F)F`, the call was inactive.

For `C=CC(=O)OCCC(F)(F)C(F)(F)C(F)(F)C(F)(F)C(F)(F)C(F)(F)C(F)(F)C(F)(F)F`, the compound was called inactive. On to `CCCCCc1ccc(O)cc1`, for which the compound was classed as inactive. As for `O=C1OC(=O)c2cc(-c3ccc4c(c3)C(=O)OC4=O)ccc21`, the outcome was inactive.

As to `FC(F)(F)C(F)(F)C(F)(F)C(F)(F)I`, the outcome was inactive. For the compound `OCCN1CN(CCO)CN(CCO)C1`, the AC50 was 165 µM (active). Still for that read-out and setting: in the case of `Oc1c(Cl)cc(Cl)cc1Sc1cc(Cl)cc(Cl)c1O` it was 11.5 µM (active). `COc1cc([N+](=O)[O-])ccc1N`: the result was inactive. Regarding `CC(C)(c1ccc(Oc2ccc(N)cc2)cc1)c1ccc(Oc2ccc(N)cc2)cc1`, the concentration at half-maximal activity (AC50) is 2.77 µM (active). With `CCCC=O`, the call was inactive. For `CCCCCCCCC(C)=O`, the result was inactive. With `NC(C(F)(F)F)C(F)(F)F`, the outcome was inactive. As for `Cc1ccc(C)c(S(=O)(=O)O)c1`, the call was inactive.
